Measured values as given in PubChem BioAssay AID1211 (NMMLSC, 2008).
Activity calls are given as the source filed them. No rule for the calls is given here.

The compounds below were run against Estrogen receptor (Homo sapiens) (UniProt P03372) (assay: displacement of fluorescent estrogen from ERalpha – cell-based, Cos7 ERalpha-GFP, flow cytometry, primary screen (AID 1211;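 also: 0% = DMSO vehicle wells and 100% = no E2-Alexa633 signal left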)). Conditions: fluorescent ligand competition, at 10 µM, stronger effect = higher value.
Chain of Estrogen receptor (Homo sapiens) (P03372 whole entry, looked up): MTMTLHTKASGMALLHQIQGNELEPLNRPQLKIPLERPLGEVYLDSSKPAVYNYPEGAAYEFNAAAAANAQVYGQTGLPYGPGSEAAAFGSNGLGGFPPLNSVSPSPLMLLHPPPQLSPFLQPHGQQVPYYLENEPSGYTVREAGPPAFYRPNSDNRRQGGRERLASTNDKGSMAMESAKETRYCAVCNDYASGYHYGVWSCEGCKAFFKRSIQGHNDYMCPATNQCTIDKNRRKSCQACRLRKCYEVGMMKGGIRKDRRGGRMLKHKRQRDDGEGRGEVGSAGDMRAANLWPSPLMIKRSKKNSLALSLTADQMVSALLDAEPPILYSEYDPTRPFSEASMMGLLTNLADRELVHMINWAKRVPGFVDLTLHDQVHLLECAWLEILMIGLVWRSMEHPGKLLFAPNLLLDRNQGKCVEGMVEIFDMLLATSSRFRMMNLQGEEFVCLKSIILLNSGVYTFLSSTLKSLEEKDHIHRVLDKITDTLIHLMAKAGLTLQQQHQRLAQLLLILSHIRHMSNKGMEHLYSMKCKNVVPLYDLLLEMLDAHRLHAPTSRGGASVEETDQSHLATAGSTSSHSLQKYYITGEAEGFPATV

Structure (SMILES)	inhibition of ligand binding
CCn1c(SCC(=O)Nc2cccc(F)c2)nnc1-c1cc2cc(Br)ccc2o1	26% (inactive)
C/C(N)=C(/C#N)C(=O)CSc1nnc(Nc2ccccc2C)s1	48% (inactive)
O=c1cc(CSc2nnc(-c3cccs3)n2Cc2ccccc2)nc2sc3ccccc3n12	49% (inactive)
O=C(Nc1nccs1)c1nc(-c2ccccc2)n(-c2ccccc2)n1	27% (inactive)
CN(c1ccccc1C(=O)O)S(=O)(=O)c1ccc2c3c(cccc13)C(=O)N2	40% (inactive)
Cc1nc2cc(-c3ccsc3-n3c(C)ccc3C)[nH]n2c(=O)c1Cl	30% (inactive)
COc1ccc(/C=N/NC(=O)c2nc(-c3ccccc3)cc(-c3ccccc3)n2)cc1O	56% (active)
Cc1cc(C)c(C(=O)COc2cccnc2[N+](=O)[O-])cc1C	19% (inactive)
Cc1ccc(S(=O)(=O)NCCn2c(C)cc3ccccc32)cc1	49% (inactive)
CC(=O)c1ccc(NC(=S)N2CCC(O)CC2)cc1	30% (inactive)
O=C(O)c1cc(-c2ccco2)nc2ccccc12	57% (inactive)
COc1ccccc1-c1nnc2sc(-c3cnccn3)nn12	52% (inactive)
Cc1noc(C)c1COc1ccc(C(=O)OCC(=O)N2c3ccccc3NC(=O)C2(C)C)cc1	59% (inactive)
COc1ccc(OC)c(/C=N/c2oc(-c3ccco3)c(-c3ccco3)c2C#N)c1	25% (inactive)
Cn1nnnc1SCC(=O)Nc1nc(-c2ccccc2)c(-c2ccccc2)o1	45% (inactive)
Cc1ccc(C)c(/C(O)=C2/C(=O)C(=O)N(CCN3CCOCC3)C2c2ccco2)c1 (stereo not drawn)	0% (inactive)
COC(=O)c1ccc(-c2n[nH]c(=O)c3ccccc23)cc1	0% (inactive)
CCO/C([O-])=N/c1c[n+](N2CCOCC2)no1	0% (inactive)
CCN(CC)CCCNC(=O)c1nn(-c2ccccc2OC)c(=O)c2ccccc12	39% (inactive)
Cc1nc2ccccc2c(=O)n1/N=C/c1c(O)ccc2oc3c(c12)CCCC3	48% (inactive)

Structure (SMILES)	inhibition of ligand binding
Oc1ccc(-c2cn3c(n2)SCC3)cc1O	19% (inactive)
O=C(Nc1ccc2nn(-c3ccccc3)nc2c1)c1ccc2c(c1)OCO2	15% (inactive)
Cc1cc(C(=O)Nc2sc3c(c2C#N)CCC3)no1	46% (active)
O=c1cc(-c2ccco2)oc2c1ccc1ccccc12	48% (inactive)
COc1ccc(C2=NN(C(=O)c3cccnc3)C(c3ccccc3)C2)cc1 (stereo not drawn)	37% (inactive)
ON=C1/C(=N\O)CC2(C/C1=N/O)OCCO2	33% (inactive)
COc1ccc(C2Nc3ccccc3C(=O)N2c2ccc(Cl)cc2)cc1Cn1cc([N+](=O)[O-])cn1 (stereo not drawn)	29% (inactive)
Nc1ccc2nc(-c3cccnc3)[nH]c2c1	44% (inactive)
COc1cc2cc(C(c3nnnn3C3CCCC3)N3CCc4ccccc43)c(=O)[nH]c2cc1OC (stereo not drawn)	36% (inactive)
Nc1nc2c(s1)CCc1c-2cnn1-c1ccccc1	13% (inactive)
CCCSC1=N/C(=C\C=C\c2ccco2)C(=O)S1	0% (inactive)
Cc1ccc(-c2n[nH]c(=S)n2/N=C/C=C/c2ccccc2[N+](=O)[O-])cc1	1% (inactive)
CC(=O)c1ccc(NCC(=O)N2CCN(c3ccccc3)CC2)cc1	58% (inactive)
COc1cc(-c2nc3ccccn3c2/N=C/c2ccccc2)ccc1O	53% (inactive)
Cc1cc2n(c1)CCn1c(C)ccc1-2	26% (inactive)
CCCC1Nc2ccc(C(=O)O)cc2C2C=CCC12 (stereo not drawn)	22% (inactive)
COc1nc(-c2ccc(Cl)cc2)ccc1-c1noc(-c2ccco2)n1	57% (inactive)
CCc1nc(N)nc(N)c1-c1ccc(Cl)cc1	26% (inactive)
COc1cc(OC)cc(C(=O)NC2CCN(C(=O)N3c4ccccc4Sc4ccccc43)CC2)c1	6% (inactive)

Same assay, conditions: fluorescent ligand competition, binding inhibition, at 0.1 µM, stronger effect = higher value

Structure (SMILES)	inhibition of ligand binding
CCn1c(SCC(=O)Nc2cccc(F)c2)nnc1-c1cc2cc(Br)ccc2o1	35%
C/C(N)=C(/C#N)C(=O)CSc1nnc(Nc2ccccc2C)s1	18%
O=c1cc(CSc2nnc(-c3cccs3)n2Cc2ccccc2)nc2sc3ccccc3n12	28%
O=C(Nc1nccs1)c1nc(-c2ccccc2)n(-c2ccccc2)n1	36%
CN(c1ccccc1C(=O)O)S(=O)(=O)c1ccc2c3c(cccc13)C(=O)N2	12%
Cc1nc2cc(-c3ccsc3-n3c(C)ccc3C)[nH]n2c(=O)c1Cl	54%
COc1ccc(/C=N/NC(=O)c2nc(-c3ccccc3)cc(-c3ccccc3)n2)cc1O	97%
Cc1cc(C)c(C(=O)COc2cccnc2[N+](=O)[O-])cc1C	30%
Cc1ccc(S(=O)(=O)NCCn2c(C)cc3ccccc32)cc1	17%
CC(=O)c1ccc(NC(=S)N2CCC(O)CC2)cc1	23%
O=C(O)c1cc(-c2ccco2)nc2ccccc12	21%
COc1ccccc1-c1nnc2sc(-c3cnccn3)nn12	3%
Cc1noc(C)c1COc1ccc(C(=O)OCC(=O)N2c3ccccc3NC(=O)C2(C)C)cc1	16%
COc1ccc(OC)c(/C=N/c2oc(-c3ccco3)c(-c3ccco3)c2C#N)c1	19%
Cn1nnnc1SCC(=O)Nc1nc(-c2ccccc2)c(-c2ccccc2)o1	7%
Cc1ccc(C)c(/C(O)=C2/C(=O)C(=O)N(CCN3CCOCC3)C2c2ccco2)c1 (stereo not drawn)	52%
COC(=O)c1ccc(-c2n[nH]c(=O)c3ccccc23)cc1	16%
CCO/C([O-])=N/c1c[n+](N2CCOCC2)no1	12%
CCN(CC)CCCNC(=O)c1nn(-c2ccccc2OC)c(=O)c2ccccc12	62%
Cc1nc2ccccc2c(=O)n1/N=C/c1c(O)ccc2oc3c(c12)CCCC3	52%

Structure (SMILES)	inhibition of ligand binding
Oc1ccc(-c2cn3c(n2)SCC3)cc1O	28%
O=C(Nc1ccc2nn(-c3ccccc3)nc2c1)c1ccc2c(c1)OCO2	44%
Cc1cc(C(=O)Nc2sc3c(c2C#N)CCC3)no1	66%
O=c1cc(-c2ccco2)oc2c1ccc1ccccc12	4%
COc1ccc(C2=NN(C(=O)c3cccnc3)C(c3ccccc3)C2)cc1 (stereo not drawn)	30%
ON=C1/C(=N\O)CC2(C/C1=N/O)OCCO2	48%
COc1ccc(C2Nc3ccccc3C(=O)N2c2ccc(Cl)cc2)cc1Cn1cc([N+](=O)[O-])cn1 (stereo not drawn)	49%
Nc1ccc2nc(-c3cccnc3)[nH]c2c1	26%
COc1cc2cc(C(c3nnnn3C3CCCC3)N3CCc4ccccc43)c(=O)[nH]c2cc1OC (stereo not drawn)	56%
Nc1nc2c(s1)CCc1c-2cnn1-c1ccccc1	21%
CCCSC1=N/C(=C\C=C\c2ccco2)C(=O)S1	31%
Cc1ccc(-c2n[nH]c(=S)n2/N=C/C=C/c2ccccc2[N+](=O)[O-])cc1	14%
CC(=O)c1ccc(NCC(=O)N2CCN(c3ccccc3)CC2)cc1	18%
COc1cc(-c2nc3ccccn3c2/N=C/c2ccccc2)ccc1O	11%
Cc1cc2n(c1)CCn1c(C)ccc1-2	53%
CCCC1Nc2ccc(C(=O)O)cc2C2C=CCC12 (stereo not drawn)	64%
COc1nc(-c2ccc(Cl)cc2)ccc1-c1noc(-c2ccco2)n1	14%
CCc1nc(N)nc(N)c1-c1ccc(Cl)cc1	25%
COc1cc(OC)cc(C(=O)NC2CCN(C(=O)N3c4ccccc4Sc4ccccc43)CC2)c1	22%
